Test results from PubChem BioAssay (EPA / NIEHS).
Active and inactive are the calls of the source. Rule for the calls: active = hit-call score of the fitted dose curve at least 0.9, where 1 is the maximum; inactive = score below 0.9.

How the values were obtained:
[1] = read-out: Vascular endothelial growth factor receptor 2 (Homo sapiens) (UniProt P35968); test: BSK_4H_VEGFRII: BioMAP Diversity Plus: 4H Assay for Vascular endothelial growth factor receptor 2 (VEGFR2) Biomarker Activity (AID 2283031); conditions: primary human endothelial cells (HUVEC); actives raise or lower the signal;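 for AC50: cell-surface VEGFR2 protein level quantified by ELISA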
Method in brief: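 VEGFRII levels on human vascular endothelial primary cells were determined by ELISA at 24 hours post-dosing, with gain- or loss-of-signal fitted against DMSO controls.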

[2] = read-out: Human Leukocyte Antigen - DR isotype (HLADR), HLA-DRA (gene 3122); test: BSK_BE3C_HLADR: BioMAP Diversity Plus: BE3C Assay for Human Leukocyte Antigen - DR isotype (HLADR) Biomarker Activity (AID 2283032); conditions: primary human bronchial epithelial cells; actives raise or lower the signal
Method in brief: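 BioMAP BE3C format: human bronchial epithelium, 24 h compound treatment, ELISA detection of HLA-DR, with bidirectional analysis relative to DMSO.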

[3] = read-out: Vascular cell adhesion molecule 1 (VCAM1), VCAM1 (gene 7412); test: BSK_4H_VCAM1: BioMAP Diversity Plus: 4H Assay for Vascular cell adhesion molecule 1 (VCAM1) Biomarker Activity (AID 2283033); conditions: primary human endothelial cells (HUVEC); actives raise or lower the signal
Method in brief: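 In this human endothelial (HUVEC) system, biomarker ELISA was run 24 h after compound addition, and total protein in parallel wells was assessed by SRB at 560 nm; DMSO served as negative control.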

[4] = read-out: Interferon-gamma inducible Protein 10 (IP10), CXCL10 (gene 3627); test: BSK_BE3C_IP10: BioMAP Diversity Plus: BE3C Assay for Interferon-gamma inducible Protein 10 (IP10) Biomarker Activity (AID 2283034); conditions: primary human bronchial epithelial cells; actives raise or lower the signal
Method in brief: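 BE3C cells (human bronchial epithelial, primary); 24 h exposure; ELISA for IP-10; DMSO-referenced bidirectional fit.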

[5] = read-out: Monokine induced gamma interferon (MIG), CXCL9 (gene 4283); test: BSK_BE3C_MIG: BioMAP Diversity Plus: BE3C Assay for Monokine induced gamma interferon (MIG) Biomarker Activity (AID 2283035); conditions: primary human bronchial epithelial cells; actives raise or lower the signal
Method in brief: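 hu bronchial epithelial 1° cells, 24 h cpd; MIG by ELISA; bidirectional fit, DMSO = baseline.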

[6] = read-out: Transforming growth factor beta 1 (TGFb1), TGFB1 (gene 7040); test: BSK_BE3C_TGFb1: BioMAP Diversity Plus: BE3C Assay for Transforming growth factor beta 1 (TGFb1) Biomarker Activity (AID 2283036); conditions: primary human bronchial epithelial cells; actives raise or lower the signal
Method in brief: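 TGF-b1 measured via ELISA, 24 h after chemical dosing of human bronchial epithelial cells (BE3C). Overt cytotoxicity assessed in parallel by SRB (0.1%, TCA-fixed, 560 nm); analysis bidirectional relative to DMSO.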

[7] = read-out: Plasminogen activator inhibitor-1 (PAI1), SERPINE1 (gene 5054); test: BSK_BE3C_PAI1: BioMAP Diversity Plus: BE3C Assay for Plasminogen activator inhibitor-1 (PAI1) Biomarker Activity (AID 2283037); conditions: primary human bronchial epithelial cells; actives raise or lower the signal
Method in brief: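 In this multiplexed primary-cell system, bronchial epithelial cells receive test chemical and are sampled at 24 h. PAI-1 is read by ELISA, with DMSO serving as negative control for bidirectional fitting.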

[8] = read-out: urokinase plasminogen activator (uPA), PLAU (gene 5328); test: BSK_BE3C_uPA: BioMAP Diversity Plus: BE3C Assay for urokinase plasminogen activator (uPA) Biomarker Activity (AID 2283038); conditions: primary human bronchial epithelial cells; actives raise or lower the signal
Method in brief: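 Measured by ELISA: uPA from human primary bronchial epithelial cells 24 h after chemical treatment. Values derive from bidirectional curve fitting with DMSO serving as negative control. Total protein by SRB staining in parallel wells flagged overt cytotoxicity.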

[9] = read-out: Urokinase-type plasminogen activator receptor (uPAR), PLAUR (gene 5329); test: BSK_BE3C_uPAR: BioMAP Diversity Plus: BE3C Assay for Urokinase-type plasminogen activator receptor (uPAR) Biomarker Activity (AID 2283039); conditions: primary human bronchial epithelial cells; actives raise or lower the signal
Method in brief: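 Chemically treated human bronchial epithelial cells (lung primary) are assayed for uPAR by ELISA after 24 h, with data fitted in both directions using DMSO as negative control.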

[10] = read-out: Interleukin-6 (IL6), IL6 (gene 3569); test: BSK_CASM3C_IL6: BioMAP Diversity Plus: CASM3C Assay for Interleukin-6 (IL6) Biomarker Activity for (AID 2283040); conditions: primary human coronary artery smooth muscle cells; actives raise or lower the signal
[11] = read-out: Tissue plasminogen activator (tPA), PLAT (gene 5327); test: BSK_BE3C_tPA: BioMAP Diversity Plus: BE3C Assay for Tissue plasminogen activator (tPA) Biomarker Activity (AID 2283041); conditions: primary human bronchial epithelial cells; actives raise or lower the signal
Method in brief: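 Using human lung primary bronchial epithelial cells, tPA was measured by ELISA 24 h after dosing; data fitted relative to DMSO.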

[12] = read-out: Interleukin-8 (IL8), CXCL8 (gene 3576); test: BSK_CASM3C_IL8: BioMAP Diversity Plus: CASM3C Assay for Interleukin-8 (IL8) Biomarker Activity (AID 2283042); conditions: primary human coronary artery smooth muscle cells; actives raise or lower the signal;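 note: IL-8 protein level quantified by ELISA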
[13] = read-out: Human Leukocyte Antigen - DR isotype (HLADR), HLA-DRA (gene 3122); test: BSK_CASM3C_HLADR: BioMAP Diversity Plus: CASM3C Assay for Human Leukocyte Antigen - DR isotype (HLADR) Biomarker Activity (AID 2283043); conditions: primary human coronary artery smooth muscle cells; actives raise or lower the signal;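 note: cell-surface HLA-DR protein level quantified by ELISA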
[14] = read-out: Macrophage colony-stimulating factor (MCSF), CSF1 (gene 1435); test: BSK_CASM3C_MCSF: BioMAP Diversity Plus: CASM3C Assay for Macrophage colony-stimulating factor (MCSF) Biomarker Activity (AID 2283044); conditions: primary human coronary artery smooth muscle cells; actives raise or lower the signal;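 note: M-CSF protein amount quantified by ELISA after 24 h exposure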
[15] = read-out: Low-density lipoprotein receptor (LDLR), LDLR (gene 3949); test: BSK_CASM3C_LDLR: BioMAP Diversity Plus: CASM3C Assay for Low-density lipoprotein receptor (LDLR) Biomarker Activity (AID 2283045); conditions: primary human coronary artery smooth muscle cells; actives raise or lower the signal;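 note: LDLR protein level on the cell surface quantified by ELISA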
[16] = read-out: Monocyte Chemoattractant Protein-1 (MCP1), CCL2 (gene 6347); test: BSK_CASM3C_MCP1: BioMAP Diversity Plus: CASM3C Assay for Monocyte Chemoattractant Protein-1 (MCP1) Biomarker Activity (AID 2283046); conditions: primary human coronary artery smooth muscle cells; actives raise or lower the signal;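 note: MCP-1 level quantified by ELISA 24 h after dosing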
[17] = BSK_CASM3C_Proliferation: Cell Proliferation Assessment in the BioMAP Diversity Plus: CASM3C Assay (AID 2283047); conditions: primary human coronary artery smooth muscle cells;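 note: sulforhodamine B total protein stain as relative cell number at 560 nm; sub-confluent cells exposed 48 h before staining; fitted both ways against DMSO so gain or loss of cell number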
[18] = read-out: Monokine induced gamma interferon (MIG), CXCL9 (gene 4283); test: BSK_CASM3C_MIG: BioMAP Diversity Plus: CASM3C Assay for Monokine induced gamma interferon (MIG) Biomarker Activity (AID 2283048); conditions: primary human coronary artery smooth muscle cells; actives raise or lower the signal;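 note: MIG protein level measured by ELISA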
[19] = read-out: serum amyloid A (SAA), SAA1 (gene 6288); test: BSK_CASM3C_SAA: BioMAP Diversity Plus: CASM3C Assay for serum amyloid A (SAA) Biomarker Activity (AID 2283049); conditions: primary human coronary artery smooth muscle cells; actives raise or lower the signal;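 note: SAA protein level quantified by ELISA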
[20] = BSK_CASM3C_SRB: Viability Assessment in the BioMAP Diversity Plus: CASM3C Assay (AID 2283050); conditions: primary human coronary artery smooth muscle cells;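 note: total protein by SRB staining as cytotoxicity measure in parallel cultures; cells exposed to compound for 24 h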

Measured: AC50

Nc1cc(Cl)cc(C(=O)O)c1Cl
inactive: all assays above

COc1cc(C=O)cc2c1[C@H](COC(N)=O)[C@]1(OC(C)=O)ON2C[C@H]2[C@@H]1N2C(C)=O
active: [1] 4.42 µM | [2] 1.74 µM | [3] 13.4 µM | [4] 2.72 µM | [5] 9.98 µM | [6] 4.63 µM | [7] 1.99 µM | [8] 7.92 µM | [9] 6.18 µM | [10] 6.63 µM | [11] 2.11 µM | [12] 3.6 µM | [13] 1.18 µM | [14] 1.3 µM | [15] 3.91 µM | [16] 4.5 µM | [17] 0.485 µM | [18] 3.59 µM | [19] 4.54 µM | [20] 3.7 µM

O=C(O)C1C2CCC(O2)C1C(=O)O (configuration not stated)
active: [3] 12.1 µM | [6] 18.6 µM | [11] 18.6 µM | [13] 4.92 µM | [16] 21.8 µM
not listed: [14] | [17]
inactive: all other assays above

COC(=O)c1ccccc1N
not listed: [5]
inactive: all other assays above

CC(C)N(Cc1ccccc1)C(=O)C(C)(C)C
not listed: [5]
inactive: all other assays above

CS(=O)(=O)NC(=O)c1cc(Oc2ccc(C(F)(F)F)cc2Cl)ccc1[N+](=O)[O-]
active: [13] 20 µM
inactive: all other assays above

c1ccc(C2CO2)cc1 (configuration not stated)
inactive: all assays above

CCCCOC(=O)c1ccccc1C(=O)OCc1ccccc1
not listed: [5]
inactive: all other assays above

O=P(OCCCl)(OCCCl)OCCCl
not listed: [5]
inactive: all other assays above

Brc1ccc(Oc2ccccc2)cc1
not listed: [5]
inactive: all other assays above

O=C(Nc1ccccc1)c1ccccc1I
inactive: all assays above

CCN(CC)CCO
inactive: all assays above

COP(=S)(OC)SCN1C(=O)c2ccccc2C1=O
inactive: all assays above

CNC(=O)Oc1cccc2c1OC(C)(C)C2
inactive: all assays above

O=C(N[C@H](c1ccccc1)[C@@H]1CN2CCC1CC2)c1c(Cl)ccc(C(F)(F)F)c1Cl
active: [2] 39.7 µM | [4] 21.9 µM | [5] 49 µM | [6] 19.4 µM | [7] 29.7 µM | [8] 22.4 µM | [9] 34.5 µM | [11] 29.7 µM | [15] 25 µM | [17] 25.2 µM
inactive: all other assays above

O=C1CCCO1
inactive: all assays above

N#CC(Br)(Br)C(N)=O
not listed: [5]
inactive: all other assays above

CC(C)COC(=O)c1ccccc1C(=O)OCC(C)C
active: [3] 14.1 µM
inactive: all other assays above

c1ccc2c(c1)oc1ccccc12
not listed: [5]
inactive: all other assays above

CCCCCCCCCCCCCN1CC(C)OC(C)C1 (configuration not stated)
not listed: [5]
inactive: all other assays above

CCCSC(=O)N(CCC)CCC
inactive: all assays above

CC(C)(C)OOC(=O)c1ccccc1
active: [17] 8.08 µM
not listed: [5]
inactive: all other assays above

Cc1ccc([N+](=O)[O-])cc1
inactive: all assays above

C1=Cc2cccc3cccc1c23
not listed: [5]
inactive: all other assays above

CCC12COCN1COC2
active: [17] 4.32 µM
inactive: all other assays above

Nc1ccc(N=Nc2ccccc2)cc1
active: [13] 16.8 µM
inactive: all other assays above

c1ccc(N=Nc2ccccc2)cc1
not listed: [5]
inactive: all other assays above
